Screening data: PubChem BioAssay, National Center for Advancing Translational Sciences (NCATS)
D2 PAM-1: HTS Assay for Positive Allosteric Modulators of the Human D2 Dopamine Receptor: Primary Screen for Potentiators. HEK293 T-REx D2, calcium flux, EC20 dopamine potentiation. potentiation, % at 10 µM. 340,000 tested, 0.34% active;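 active = potentiation over 3 SD above the plate norm, cut at about 30% in these data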; note: 0% is about no effect
Target sequence (P14416 whole entry, looked up): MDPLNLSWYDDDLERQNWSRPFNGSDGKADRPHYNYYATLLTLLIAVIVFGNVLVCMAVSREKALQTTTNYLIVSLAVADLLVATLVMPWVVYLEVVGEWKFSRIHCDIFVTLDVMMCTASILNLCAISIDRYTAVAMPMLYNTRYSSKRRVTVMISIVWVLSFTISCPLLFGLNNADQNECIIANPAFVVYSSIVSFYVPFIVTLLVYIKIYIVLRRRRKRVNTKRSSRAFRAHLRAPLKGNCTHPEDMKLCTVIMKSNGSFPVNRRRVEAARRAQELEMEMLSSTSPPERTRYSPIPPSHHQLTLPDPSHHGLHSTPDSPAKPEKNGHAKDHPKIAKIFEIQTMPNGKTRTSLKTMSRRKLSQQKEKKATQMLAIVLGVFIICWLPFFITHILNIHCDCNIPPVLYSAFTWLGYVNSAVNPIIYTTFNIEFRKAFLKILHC
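Using a no-wash calcium dye in inducible, force-coupled HEK293 Trex cells expressing D2, we tracked fluorescence each second for 180 s after compound, then for 180 s after EC20 dopamine to detect augmented signalling.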
D2 antagonist: HTS Assay for Allosteric Antagonists of the Human D2 Dopamine Receptor: Primary Screen for Antagonists. 340,000 tested, 2% active. AID 485344, 2010. inhibition, % at 10 µM. HEK293 TREx D2 cells, calcium flux, dopamine EC80; in the data active = inhibition above about 30%; inactive = below that, where a call was filed; note: 0% is about no effect
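Overnight-induced (tetracycline, 30 C) HEK293 T-REx cells carrying force-coupled D2 receive a no-wash calcium dye, then compound, then EC80 dopamine at 180 s; signals are read kinetically throughout.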
D2 ag-1: HTS Assay for Allosteric Agonists of the Human D2 Dopamine Receptor: Primary Screen for Agonists; D(2) dopamine receptor (Homo sapiens), P14416; activation, % at 2 µM; HEK293 T-REx D2 cells, calcium flux agonist mode; 340,000 tested, 0.53% active; AID 485358, 2010;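 active = activation over 3 SD above normal in the single-dose calcium agonist read, cut at about 30% in these data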; note: 0% is about no effect
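HEK293 Trex D2 cells, tetracycline-induced, o/n 30 C 5% CO2; no-wash Ca dye, RT 30–90 min; 10-cycle baseline, 23 nl cpd added, kinetic Ca read 180 s; agonist hits = positive Ca response.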
D2 PAM-2: Beta-Arrestin HTS for Positive Allosteric Modulators of the Human D2 Dopamine Receptor: Potentiators; D(2) dopamine receptor (Homo sapiens), P14416; DiscoveRx D2 beta-arrestin cells, luminescence, 90 min; 100% = 57 uM dopamine signal; potentiation, % (no concentration beside the values); 360,000 tested, 0.23% active; AID 624464, 2012; in the data active = potentiation above about 50%
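D2 cells co-treated with compound plus 50 nM dopamine (EC20) for 90 min at 37 deg C to detect potentiation. Beta-arrestin recruitment was read as enzyme-fragment luminescence after 1 h at ambient temperature. Full response was set by 57 uM dopamine.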
D2 ag-2: Beta-Arrestin HTS for Positive Allosteric Modulators of the Human D2 Dopamine Receptor: Agonists. DiscoveRx PathHunter D2 beta-arrestin, luminescence, 90 min; 100% = 57 uM dopamine signal. activation, % (concentration not given with the values). 360,000 tested, 0.084% active; in the data active = activation above about 40%
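DiscoveRx PathHunter D2 beta-arrestin cells (2,100/well) attached overnight, then compound-stimulated 90 min at 37 C in HBSS/10 mM HEPES/0.1% Tween-20 buffer; beta-galactosidase complementation read by luminescence after 1 h at ambient temperature. Dopamine 57 uM final (EC100) as control.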
* hit, by the source's call; ? = inconclusive; nt = no result shown; ! = a repeat was not active. This is a sample that favours compounds with a hit; in the whole collection about 2.4% have one here.

SMILES | D2 PAM-1 | D2 antagonist | D2 ag-1 | D2 PAM-2 | D2 ag-2
COc1ccccc1/C=C/CN1CCC(n2nccc2NC(=O)CCc2ccccc2)CC1 | 0 | 35* | 0 | -13 | -6
CC1(C)C(=O)Nc2ccccc2N1C(=O)COC(=O)C1CCCCC1 | 0 | -9 | 1 | -24 | 3
c1ccc(N2CCN(CC3CCCCC3)CC2)cc1 | -19 | 68* | 71* | -3 | ?
CCOc1ccc(N(CC(=O)NCCc2ccc(Cl)cc2)S(=O)(=O)c2c(C)[nH]c(=O)[nH]c2=O)cc1 | 32* | 2 | -2 | -2 | 1
Cc1ccc(N2CCN(Cc3nnc(-c4ccccc4F)o3)CC2)c(C)c1 | -4 | nt | 1 | nt | nt
O=C(N/N=C/C=C\c1ccccc1[N+](=O)[O-])c1ccccn1 | -21 | 81* | -1 | -16 | -4
COc1ccc(OCC(=O)Nc2ccc(NC(=O)c3cccs3)cc2)cc1 | 32* | -11 | -1 | -6 | 0
CC1CCc2nc(NC(=O)CN3CCN(c4ccccc4)CC3)sc2C1 (configuration not stated) | 9 | -6 | 1 | -5 | -3
COc1ccc(CNC(=O)N2CCc3ccccc3C2)cc1 | 8 | 34* | -1 | -10 | -4
CC(C)CCC(CCN1CCOCC1)c1ccc2c(c1)OCO2 (configuration not stated) | 3 | 31* | 0 | -14 | 0
COC(=O)C1=CN(Cc2ccccc2)C=C(C(=O)OC)C1c1cc(F)ccc1F | 16 | -3 | -1 | -11 | -2
Cc1cc(C)cc(C(O)c2ncc(-c3ccc(F)cc3)[nH]2)c1 (configuration not stated) | nt | nt | nt | -8 | -6
CCCCNC(=O)c1nc(C2CCN(S(=O)(=O)c3ccccc3C(F)(F)F)CC2)oc1-c1ccccc1 | nt | nt | nt | -3 | -3
N/C(=N\OS(=O)(=O)c1ccc(Cl)cc1)c1ccncc1 | 0 | 1 | 1 | 67* | ?
O=C(CCc1nnc2n(Cc3ccccc3Cl)c(=O)c3ccccc3n12)NCCCN1CCOCC1 | -5 | -8 | 1 | -10 | -1
Cc1ccc(C(=O)Nc2ccc3c(c2)N(C)C(=O)c2ccccc2S3)cc1F | 9 | nt | 1 | nt | nt
CCCCCCn1c(=O)c(Cc2ccccc2)c(O)c2ccccc21 | 4 | -5 | 0 | -5 | -7
O=C1Nc2ccccc2CCc2ccccc21 | -2 | 36* | 0 | 0 | 2
Clc1cccc(N2CCN(CCNc3nc4ccccc4n4cnnc34)CC2)c1 | -21 | 42* | 4 | -16 | 3
O=C(COC(=O)c1ccc(O)cc1)Nc1ccccc1[N+](=O)[O-] | -3 | 38* | 2 | -41 | 9
c1ccc(Cn2nnnc2CN2CCN(Cc3ccc4c(c3)OCO4)CC2)cc1 | -1 | 4 | 1 | -36 | 0
Cc1cc(/C=N/NC(N)=S)c(O)c(/C=N/NC(N)=S)c1 | 8 | -14 | 45* | -8 | -6
COc1ccc(OCC(=O)N/N=C(/C)Cc2ccccc2)cc1 | 7 | 32* | 0 | -4 | -5
COc1ccccc1-c1cc(C(=O)NCc2ccccc2)no1 | -26 | 81* | 0 | -20 | 1
O=C1[C@H]2[C@@H](c3ccc(F)cc3)N3C(=O)N(c4cccc(Br)c4)C(=O)[C@@]3(Cc3ccccc3)[C@H]2C(=O)N1C1CCCCC1 | -4 | 41* | 1 | -14 | 0
SMILES | D2 PAM-1 | D2 antagonist | D2 ag-1 | D2 PAM-2 | D2 ag-2
S=C(Nc1ccccc1Cl)NC1CCC(NC(=S)Nc2ccccc2Cl)CC1 (configuration not stated) | 5 | nt | nt | -23 | 2
Nc1ccc2nc3c(=O)n(C4CCCCC4)c(=O)[nH]c3nc2c1 | -7 | nt | nt | 17 | 3
COc1ccc(C(=O)NNc2ncnc3c2cnn3-c2ccc(C)c(Cl)c2)cc1 | -11 | nt | 0 | nt | nt
CC(C)c1nc2ccc(NC(=O)C34CC5CC(CC(C5)C3)C4)cc2[nH]1 | 22 | 33* | 0 | -17 | -2
CCOC(=O)C1CCCN(CCCc2ccccc2)C1 (configuration not stated) | -22 | 70*! | 1 | -11 | -3
Cn1cccc1-c1cc(C(=O)N/N=C/c2ccccc2Cl)[nH]n1 | -25 | 88* | 0 | -28 | 1
N/C(=N\OC(=O)c1ccc(Cl)cc1Cl)c1ccc(Cl)cc1 | 10 | 12 | 0 | 114* | ?
CC(C)CCNC(=O)c1ccc2c(c1)N(C)C(=O)c1ccccc1S2 | -21 | 47* | 2 | -23 | -2
NC(N)=NCc1cccc(I)c1 | -5 | 34* | 1 | -17 | 5
Cc1nnc(NC(=O)CCC2CCCCC2)s1 | nt | nt | nt | -4 | -3
COc1ccc(C(=O)N[C@H](C(=O)OCn2nnc3ccccc3c2=O)C(C)C)cc1 | 3 | -14 | 0 | -4 | -3
CCOC(=O)N1CCN(CCC(=O)Nc2ccc(OC)cc2)CC1 | -1 | -18 | 1 | -7 | -3
Cc1cccc(OCc2nnc(SCC(=O)N3CCCC3)o2)c1 | 6 | 11 | -1 | -3 | 10
COc1ccc(CCNC(=O)CCC(=O)c2cccs2)cc1OC | -9 | 44* | 27 | -4 | -4
Cc1ccccc1NC(=O)c1ccc(CN2CCc3ccccc3C2)cc1 | nt | nt | nt | -15 | -1
O=C(Nc1ccc(Cl)c(C(F)(F)F)c1)NC1CC2CCCC(C1)N2Cc1ccccc1 (configuration not stated) | nt | 48* | 1 | -9 | -3
Nc1nc(SCc2ccccc2)c2ncn(C3CCCCC3)c2n1 | nt | nt | nt | -4 | 7
COc1ccc(NC(=O)CCC(=O)Nc2ccc3nc(N4CCOCC4)cc(C)c3c2)c(OC)c1 | -7 | 16 | 0 | -1 | 4
O=C(CCNS(=O)(=O)c1ccccc1C(F)(F)F)N1CCN(C(c2ccccc2)c2ccccc2)CC1 | 0 | -15 | 0 | -12 | 0
O=C(C1CCN(S(=O)(=O)c2cccc3nsnc23)CC1)N1CCn2c1nc1ccccc12 | nt | nt | nt | -58 | -17
O=C1NC[C@@H](c2ccccc2)OC(=O)[C@@H](Cc2ccc(F)cc2)C/C=C\C[C@@H]1CC(=O)N(CCO)Cc1ccccc1 | nt | nt | nt | -9 | -4
O=C(CN1CCCCCC1)Nc1ccccc1C(=O)Nc1ccccc1 | -9 | 12 | 1 | -17 | 1
